Sampled rows, rich in hits. Any-hit rate of the full collection: about 6.7%.
Tcruzi prolif = T. cruzi proliferation inhibition | 77,000 compounds, 5.9% hits | inhibition, % at 8.34 µM | T. cruzi beta-gal in NIH3T3, GalScreen luminescence, 90 h;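 active = mean inhibition above about 93%, with at least 55% of replicates each passing it, limit read from the data, passing the limit was not always enough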
Pf Dd2 growth = P. falciparum Dd2 growth inhibition. SYBR Green, 72 h; active compounds read low. activity change, % at 10 µM. 94,000 compounds, 2.3% hits. AID 1159554; in the data active = activity change below about -80%
C diff HTS = C. difficile growth inhibition; Clostridium difficile clinical isolate growth, OD600, 24 h; active compounds read low; 86,000 compounds, 0.25% hits; growth activity, negative = inhibition, % at 16 µg/mL (by protocol);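 active = mean growth activity at or below -80% and every replicate also at or below -80%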
Numbers stand for hits.

What do the screens show for `C[C@@H]1CCCCO[C@H](CN(C)CC2CC2)[C@H](C)CN([C@@H](C)CO)C(=O)c2cc(NC(=O)c3ccccc3)ccc2O1`?
Tcruzi prolif: inactive; Pf Dd2 growth: -84; C diff HTS: inactive

How did COc1ccc(CN2C[C@H](C)[C@@H](OC)CN(C)C(=O)c3cc(NC(=O)c4nc5ccccc5s4)ccc3OC[C@H]2C)cc1 do in these assays?
Pf Dd2 growth: inactive

What do the screens show for `COc1cccc(-c2ccc([C@H]3[C@@H](C#N)N(C(=O)c4ccccn4)[C@H]3CO)cc2)c1`?
Tcruzi prolif: inactive; Pf Dd2 growth: inactive; C diff HTS: inactive

Results for C[C@H](CO)N1C[C@H](C)[C@@H](CN(C)C(=O)NC2CCCC2)Oc2cc(C#Cc3ccc(F)cc3)ccc2S1(=O)=O ?
Tcruzi prolif: inactive; Pf Dd2 growth: inactive; C diff HTS: inactive

How did CC(C)NC(=O)N(C)C[C@H]1Oc2ccc(NC(=O)c3ccncc3)cc2CC(=O)N([C@@H](C)CO)C[C@@H]1C do in these assays?
Pf Dd2 growth: inactive; C diff HTS: inactive

Results for COc1ccc(NC(=O)Nc2ccc3c(c2)C(=O)N([C@@H](C)CO)C[C@H](C)[C@H](CN(C)S(=O)(=O)c2ccc(F)cc2)OCCCC[C@@H](C)O3)cc1 ?
Tcruzi prolif: inactive; Pf Dd2 growth: -85; C diff HTS: inactive

What do the screens show for `CN(C)C(=O)[C@H]1[C@H](CO)[C@H]2Cn3c(ccc(-c4ccncc4)c3=O)[C@@H]1N2CC1CC1`?
Tcruzi prolif: inactive; C diff HTS: inactive

Results for O=C(C[C@H]1C[C@@H]2c3cc(NC(=O)NC4CCCC4)ccc3O[C@@H]2[C@@H](CO)O1)NCc1ccncc1 ?
Tcruzi prolif: inactive; Pf Dd2 growth: inactive; C diff HTS: inactive

How did O=S(=O)(c1cccc(F)c1)N1CC[C@@H]2[C@@H](CO)Nc3ccc(-c4cccc(F)c4)cc3[C@@H]21 do in these assays?
Tcruzi prolif: inactive; Pf Dd2 growth: inactive; C diff HTS: inactive

Results for CO[C@@H]1CN(C)C(=O)c2cc(NC(=O)Nc3ccc(C(F)(F)F)cc3)ccc2OC[C@H](C)NC[C@H]1C ?
Tcruzi prolif: inactive; Pf Dd2 growth: -89

What do the screens show for `CCNC(=O)C[C@H]1CC[C@@H]2[C@@H](COc3ccc(NC(=O)C4CCOCC4)cc3C(=O)N2C)O1`?
Tcruzi prolif: inactive; Pf Dd2 growth: inactive; C diff HTS: inactive

What do the screens show for `C[C@H](CO)N1C[C@H](C)[C@H](CN(C)C)Oc2ccc(NC(=O)CCN3CCOCC3)cc2C1=O`?
Pf Dd2 growth: inactive; C diff HTS: inactive

How did CO[C@H]1CN(C)C(=O)c2cc(NS(C)(=O)=O)ccc2OC[C@H](C)N(S(C)(=O)=O)C[C@@H]1C do in these assays?
Tcruzi prolif: inactive; Pf Dd2 growth: inactive; C diff HTS: inactive

Results for COc1ccc(CN2C[C@@H](C)[C@H](OC)CN(C)C(=O)c3ccc(NC(=O)c4nc5ccccc5s4)cc3OC[C@H]2C)cc1 ?
Tcruzi prolif: inactive; Pf Dd2 growth: -88; C diff HTS: inactive

How did CCS(=O)(=O)N1CC2(C1)[C@@H](c1ccccc1)[C@H](CO)N2Cc1ccc(F)cc1 do in these assays?
Pf Dd2 growth: -83; C diff HTS: inactive

What do the screens show for `CCCc1cn(CC[C@H]2CC[C@@H](NC(=O)C3CCCC3)[C@H](CO)O2)nn1`?
Pf Dd2 growth: inactive; C diff HTS: inactive

What do the screens show for `CCCNC(=O)N1C[C@@H](O)COC[C@H]2O[C@H](CC(=O)N[C@H]3CCN(Cc4ccccc4)C3)CC[C@@H]21`?
Tcruzi prolif: inactive; C diff HTS: inactive

What do the screens show for `O=C(C[C@@H]1CC[C@@H]2[C@H](COC[C@H](O)CN2C(=O)c2cccnc2)O1)NCc1ccccc1`?
Tcruzi prolif: inactive; Pf Dd2 growth: inactive; C diff HTS: inactive

Results for COc1ccc2c3c([nH]c2c1)[C@H](CO)N(Cc1ccccn1)CC31CN(C(C)=O)C1 ?
Pf Dd2 growth: inactive; C diff HTS: inactive

What do the screens show for `C[C@@H]1CCCCO[C@H](CN(C)S(=O)(=O)c2ccc(Cl)cc2)[C@@H](C)CN([C@@H](C)CO)C(=O)c2cc(NC(=O)Nc3ccc(F)cc3)ccc2O1`?
Tcruzi prolif: inactive; Pf Dd2 growth: inactive; C diff HTS: inactive

How did Cc1ccc(S(=O)(=O)Nc2ccc3c(c2)C(=O)N([C@@H](C)CO)C[C@@H](C)[C@@H](CN(C)C(=O)Nc2ccc4c(c2)OCO4)OCCCC[C@H](C)O3)cc1 do in these assays?
Pf Dd2 growth: inconclusive; C diff HTS: inactive

What do the screens show for `CCCNC(=O)N1CC2(CCN(S(=O)(=O)c3ccc(OC)cc3)CC2)c2c(n(C)c3cc(OC)ccc23)[C@@H]1CO`?
Pf Dd2 growth: -86; C diff HTS: inactive

Source: PubChem
